ATXN2 expr inh: reduces ATXN2 reporter expression in HEK-293 cells | HEK-293 ATXN2-luciferase reporter, luminescence, 24 h | Potency, µM (top dose mostly 57 µM), without a hit: at the highest dose activity change, negative = inhibition, actives largely listed as inhibitors | hit rate 0.72% among 360,000 | AID 1745845; also: % is scaled to controls: 0 for no effect and ±100 for the full control effect; nearly all actives have a fitted effect of over 55% in size
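ATXN2-luciferase reporter cells (luciferase flanked by upstream and downstream ATXN2 gene portions) were treated 24 h at 37 °C with compounds at up to 57 uM. SteadyGlo luminescence gave expression; GF-AFC fluorescence gave viability.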
RORg inh: inhibitors of mouse ROR gamma transcriptional activity; Drosophila S2 Gal4-RORgamma UAS-luciferase reporter, 20 h; Potency, µM (doses to about 53.6 µM), without a hit: top-dose activity change, negative = inhibition, usual class: inhibitors; hit rate 5.4% among 310,000; also: % is scaled to controls: 0 for no effect and ±100 for the full control effect; nearly all actives have a fitted effect of over 60% in size
Target sequence (P51450 whole entry, looked up, the tested form may be a part): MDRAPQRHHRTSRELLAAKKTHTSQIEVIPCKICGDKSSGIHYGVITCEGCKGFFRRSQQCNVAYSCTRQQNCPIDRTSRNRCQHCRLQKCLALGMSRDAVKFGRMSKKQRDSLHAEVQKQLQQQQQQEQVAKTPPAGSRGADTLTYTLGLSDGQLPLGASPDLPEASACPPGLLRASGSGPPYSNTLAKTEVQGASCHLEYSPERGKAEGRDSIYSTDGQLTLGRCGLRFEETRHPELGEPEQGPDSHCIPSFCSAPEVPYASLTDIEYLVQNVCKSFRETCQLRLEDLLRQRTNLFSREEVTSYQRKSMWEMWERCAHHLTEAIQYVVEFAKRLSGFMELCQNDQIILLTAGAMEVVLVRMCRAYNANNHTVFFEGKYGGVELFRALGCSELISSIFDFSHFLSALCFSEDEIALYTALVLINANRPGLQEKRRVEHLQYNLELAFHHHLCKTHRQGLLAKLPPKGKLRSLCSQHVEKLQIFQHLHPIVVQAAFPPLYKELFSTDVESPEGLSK
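Schneider cells (Drosophila), stable Gal4 DBD–ROR gamma + UAS-luc; 1 hr cmpd preincubation; Cu2+ induction 700 uM final; 20 hr ambient; luminescence.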
Gal4-VP16 FLuc: Gal4-VP16 reporter inhibition counter-screen; hit rate 3.5% among 310,000; Potency, µM (titrated, usually from 53.6 µM), inactives show at the top dose activity, negative = inhibition, usual class: inhibitors; Drosophila S2 Gal4-VP16 UAS-luciferase, luminescence, 20 h;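 also: Gal4-VP16 expression switched on by copper sulfate through the metallothionein promoter; % is scaled to controls: 0 for no effect and ±100 for the full control effect; nearly all actives have a fitted effect of over 50% in size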
ATXN viability: viability counter-screen for ATXN expression inhibitors; Potency, µM (doses to about 56.7 µM), hits mostly cytotoxic; S2 cells (HEK-293 line with an ATXN2-luciferase reporter) viability, CellTiter-Fluor protease fluorescence, 24 h; AID 651635; hit rate 0.49% among 400,000; also: nearly all actives have a fitted effect of over 40% in size
HepG2 tox-1: kills HepG2 cells in TGF-b inhibitor counter-screen | hit rate 0.76% among 410,000 | Potency, µM (doses to about 46.1 µM), for the others: at the top dose activity change, negative = cytotoxicity, most hits filed as cytotoxic | HepG2 CAGA-GFP viability, ATP luminescence, 18 h
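HepG2 CAGA-GFP cells (1000/well, DMEM with 1% FBS) received compound, then TGF-beta at 500 pg/mL final, and were incubated 18 hours at 37 degrees C. Viability was read by CellTiter-Glo luminescence. Media-only wells were set as complete cell-killing and DMSO as no toxicity.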
TGFb SMAD3 inh: blocks TGF-b signaling. HepG2 CAGA-GFP TGF-b/SMAD3 reporter, GFP fluorescence, 18 h; TGF-beta stimulated, 500 pg/mL final. Potency, µM (top dose mostly 46.1 µM), inactives show top-dose activity, negative = inhibition, hits mostly inhibitors. hit rate 1.2% among 410,000; also: % is scaled to controls: 0 for no effect and ±100 for the full control effect; nearly all actives have a fitted effect of over 65% in size
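HEPG2 CAGA-GFP, 1000 cells/well; 2 h settle, 37 C; cpd via pin tool; TGF-b 500 pg/mL final; 18 h, 37 C; GFP imaging ex488/em500-530; %Activity normalised to -TGF-b and +DMSO controls; CRC fit, curve class.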
TGFb confirm: TGF-b pathway inhibition, cherry-pick retest | shares compounds with TGFb SMAD3 inh | HepG2 CAGA-GFP TGF-b reporter, GFP fluorescence, 18 h; cells stimulated with TGF-beta, 500 pg/mL | Potency, µM (series often up to 46.1 µM), for the others: at the highest dose activity, negative = inhibition, hits mostly inhibitors | hit rate 63% among 1,600 | AID 720534; also: % is scaled to controls: 0 for no effect and ±100 for the full control effect; nearly all actives have a fitted effect of over 65% in size
HepG2 tox-2: HepG2 cytotoxicity, TGF-b inhibitor counterscreen; HepG2 CAGA-GFP viability, ATP luminescence, 18 h; cells stimulated with TGF-beta, 500 pg/mL; AID 720535; shares compounds with TGFb SMAD3 inh; hit rate 27% among 1,600; Potency, µM (doses to about 46.1 µM), inactives show at the highest dose activity, negative = cytotoxicity, hits mostly inhibitors; also: % is scaled to controls: 0 for no effect and ±100 for the full control effect; nearly all actives have a fitted effect of over 70% in size
CCL64 TGFb inh: orthogonal confirmation of TGF-b inhibitors in CCL64 cells. shares compounds with TGFb SMAD3 inh. CCL64 CAGA-GFP reporter, TGF-b stimulated, GFP fluorescence, 18 h. Potency, µM (doses to about 46.1 µM), inactives show at the top dose activity, negative = inhibition, hits mostly inhibitors. hit rate 41% among 1,600; also: nearly all actives have a fitted effect of over 65% in size
TGFb COP inh: TGF-b inhibition validated with COP promoter | shares compounds with TGFb SMAD3 inh | HepG2 COP-GFP TGF-b reporter, GFP fluorescence, 18 h; cells stimulated by added recombinant TGF-beta | Potency, µM (titrated, usually from 46.1 µM), for inactives: at the top dose activity, negative = inhibition, hits mostly inhibitors | hit rate 3% among 1,600 | AID 720537; also: nearly all actives have a fitted effect of over 70% in size
The depositor's hits bear a star; i = inactive; u = inconclusive; x = no result shown; [ ] = another dose, or the depositor's remark. Hits are enriched below; roughly 6.3% of the tested compounds scored in any of these assays. Calls follow the shape of the dose curve; as a rule, active = well fitted curve in the direction sought with a large enough effect; inconclusive = small, poorly fitted or top-dose-only effect, or another doubt; inactive = no such curve, though single readings can be large; an effect the other way counts as inactive or inconclusive. Potency is read from the fitted curve at half-maximal effect.

SMILES	ATXN2 expr inh	RORg inh	Gal4-VP16 FLuc	ATXN viability	HepG2 tox-1	TGFb SMAD3 inh	TGFb confirm	HepG2 tox-2	CCL64 TGFb inh	TGFb COP inh
Oc1cccc(Nc2cc(-c3ccccc3)ncn2)c1	48%	x	x	u	-21%	u	x	x	x	x
COc1ccc(NS(=O)(=O)c2cccc(NC(=O)CCC(=O)c3ccc(Cl)cc3)c2)cc1	-15%	u	u	u	-23%	10µM*	16µM*	u	u	46%
CN(C)c1ccc(NC2=C(Cl)C(=O)c3ccccc3C2=O)cc1	u	16µM*	u	x	5.6µM*	5.6µM*	5.2µM*	12µM*	13µM*	u
CC(Oc1ccccc1)C(=O)NCC1Cc2cc(F)cc(-c3ccccn3)c2O1 (configuration not stated)	x	x	x	i	x	x	x	x	x	x
COc1ccc(C(=O)CCS(=O)(=O)c2ccc(C)cc2)cc1OC	2%	2.8µM*	4.5µM*	i	16µM*	u	x	x	x	x
Cc1ccc(NC(=O)Cc2coc3ccc(C(C)C)cc23)c(C)c1	-10%	x	x	i	-43%	u	x	x	x	x
Cc1nc2cnc(N(C)C)nc2n(CCC#N)c1=O	x	-10%	-10%	x	x	x	x	x	x	x
COc1ccc(Cn2cc(C(=O)c3ccc(F)cc3)c(=O)c3cc4c(cc32)OCCO4)cc1	2%	x	x	i	-5%	11%	x	x	x	x
Cc1ccc(S(=O)(=O)NC(=S)c2ccccc2)cc1	5%	x	x	i	11%	-2%	x	x	x	x
CCCc1cc(=O)n2[nH]cc(-c3ccc(Cl)cc3)c2n1	10µM*	4.5µM*	3.2µM*	u	11µM*	5µM*	26µM*	u	12µM*	87%
Cc1ccccc1-n1nnnc1Sc1nnnn1-c1ccccc1	u	u	u	u	-35%	u	x	x	x	x
OC(c1cc(-c2ccc(C(F)(F)F)cc2)nc(C(F)(F)F)c1)C1CCCCN1 (configuration not stated)	x	u	22µM*	3.2µM*	-84%	2.8µM*	6.5µM*	23µM*	23µM*	u
CC[C@H](C)[C@H](N)C(=O)N[C@@H](CCCNC(=N)N)C(=O)N[C@@H](CCC(N)=O)C(=O)NCC(=O)N1CCC[C@H]1C(=O)N[C@@H](CCCCN)C(=O)N[C@@H](CCC(=O)O)C(=O)N1CCC[C@H]1C(=O)N[C@@H](Cc1ccccc1)C(=O)N[C@@H](CCCNC(=N)N)C(=O)N[C@@H](CC(=O)O)C(=O)N[C@@H](Cc1ccc(O)cc1)C(=O)N[C@H](C(=O)N[C@@H](CC(=O)O)C(=O)N[C@@H](CCCNC(=N)N)C(=O)N[C@@H](Cc1ccccc1)C(=O)N[C@@H](Cc1ccc(O)cc1)C(=O)N[C@@H](CCCCN)C(=O)N[C@H](C(=O)N[C@@H](CC(C)C)C(=O)O)[C@@H](C)O)C(C)C	x	5%	-3%	x	x	x	x	x	x	x
COc1ccccc1C(=O)N[C@@H]1c2ccccc2C2(CCN(C(=O)c3ccnn3C)CC2)[C@H]1OC	x	x	x	i	x	x	x	x	x	x
O=[N+]([O-])c1cc(Cl)ccc1N1CCN(c2ccccc2O)CC1	-11%	u	1%[10 µM]	u	-11%	7.1µM*	u	-6%	-7%	-3%
O=C(/C=C/c1ccccc1)c1ccc(NC2=NCCCS2)cc1	57%	u	u	i	-66%	u	x	x	x	x
CC(Cl)OC(=O)Nc1cccc2cccnc12 (configuration not stated)	x	x	x	x	-61%	u	x	x	x	x
O=[N+]([O-])c1cc(S(=O)(=O)N2CCCC2)ccc1O	1%	5%	3%	u	6%	-13%	x	x	x	x
COC(=O)CC(NC1CCN(c2nc(C)c3cc4c(cc3n2)CCC4)CC1)C(=O)OC (configuration not stated)	x	x	x	i	x	x	x	x	x	x
O=C(Cc1cccs1)Nc1nc2c(ccc3ccccc32)s1	-1%	-16%	u	i	-26%	14µM*	16µM*	-19%	u	-3%
Cc1ccc2c(=O)c(C(=O)c3ccccc3)cn(CC(=O)Nc3ccc4c(c3)OCCO4)c2n1	2%	x	x	i	4%	11%	x	x	x	x
Cc1cccc(NCc2ccc(O)c3ncccc23)c1C	-27%	7.9µM*	u	i	-12%	11µM*	10µM*	-23%	u	14%
COc1cccc(/C=N/Nc2ccc([N+](=O)[O-])cn2)c1O	8.9µM*	4.5µM*	7.1µM*	u	i	0.79µM*	1.6µM*	u	u	23%
Cc1ccc(-c2nc3ccc(Br)cn3c2Cc2cccc(F)c2)cc1	68%	x	x	i	-11%	11µM*	u	-16%	u	-2%
CCCCCc1c2c(cc(O)c1C(=O)O)OC(=O)c1cc(C(=O)CCCC)c(OC)cc1O2	u	22%	6%	i	-60%	u	x	x	x	x
O=S(=O)(c1ccc(N2CCN(CCO)CC2)nc1)N1CCOCC1	-11%	x	x	i	4%	3%	x	x	x	x
COc1ccc(C2=NN(C(=O)COC(=O)c3ccc(S(C)(=O)=O)c([N+](=O)[O-])c3)C(c3ccco3)C2)cc1 (configuration not stated)	u	x	x	x	8.9µM*	8.9µM*	u	u	2.9µM*	u
Cc1ccccc1C(=O)c1ccc(Nc2ccc(Br)cc2N)cc1Cl	-15%	x	x	x	x	x	x	x	x	x
